For 7 molecules, growth results are on record in PubChem BioAssay (NCI).

What all share (experiment): NCI-60 one-dose screen, 48 h (100 = growth as untreated, 0 = no growth, -100 = all killed)
For one test, the system named is SK-MEL-2 melanoma. The following applies: 10 µM unless noted.
The subject of the next test is EKVX NSCLC. The following applies: 10 µM unless noted.
Another test deals with SN12C renal. The following applies: 10 µM unless noted.
Another test relates to UO-31 renal. The following applies: 10 µM unless noted.
The next test concerns TK-10 renal. Particulars: 10 µM unless noted.
The subject of another test is ACHN renal. Particulars: 10 µM unless noted.
In another test the test system is CAKI-1 renal. Particulars: 10 µM unless noted.
The test system of a further test is A498 renal. Particulars: 10 µM unless noted.
For a further test, the system named is CCRF-CEM leukemia. Particulars: 10 µM unless noted.
Another test deals with MOLT-4 leukemia. The following applies: 10 µM unless noted.
Another test relates to SR leukemia. Particulars: 10 µM unless noted.
A further test concerns RPMI-8226 leukemia. The following applies: 10 µM unless noted.
In another test the test system is OVCAR-8 ovarian. The following applies: 10 µM unless noted.
A further test relates to OVCAR-4 ovarian. Particulars: 10 µM.
The subject of a further test is SK-OV-3 ovarian. The following applies: 10 µM unless noted.
A further test has as its system IGROV1 ovarian. The following applies: 10 µM unless noted.
A further test concerns OVCAR-3 ovarian. Particulars: 10 µM unless noted.
The test system of the next test is HS 578T breast. The following applies: 10 µM unless noted.
The test system of another test is NCI/ADR-RES ovarian. The following applies: 10 µM unless noted.
A further test has as its system OVCAR-5 ovarian. Particulars: 10 µM unless noted.

SMILES strings stand for the structures. Compounds without any hit were thinned out: in the full panel of roughly 83,000, 20% have a hit.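 Activity criterion: percent growth below 10, measured after cells in 96-well plates were exposed to a single compound concentration for 48 hours.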 Unmarked numbers belong to inactive results. Calls of active or inactive are those of the source.

Turning to `CCCCCn1sc(=O)n(Cc2ccc(CNC(=O)OCc3ccc4cccc(O)c4n3)cc2)c1=O`, the growth with SK-MEL-2 melanoma was 39.3%; in the test on EKVX NSCLC it was 28.7%; with SN12C renal, -79.7% (active); in the test on UO-31 renal, -100% (active); with TK-10 renal it was -54% (active); with ACHN renal it was -100% (active). For the same molecule, the growth is -74.9% (active) with CAKI-1 renal; 4.89% (active) in the test on A498 renal; 7.05% (active) with CCRF-CEM leukemia; 1.87% (active) in the test with MOLT-4 leukemia; 4.06% (active) in the test on SR leukemia; -14.6% (active) with RPMI-8226 leukemia. The growth with OVCAR-8 ovarian is 8.91% (active); with OVCAR-4 ovarian, -50.6% (active); with SK-OV-3 ovarian it was 41.7%; with IGROV1 ovarian, -85.9% (active); in the test with OVCAR-3 ovarian, -84.5% (active); in the test with HS 578T breast it was 10.8%. Moreover, in the test with NCI/ADR-RES ovarian, the growth is -11.6% (active).
As for `CC(C)(C)c1cc(C(=O)N2CCC(C(=O)NCCN)CC2)cc(C(C)(C)C)c1`, the growth in the test with SK-MEL-2 melanoma is 97.4%; in the test on EKVX NSCLC it was 84.7%; with SN12C renal, 89.5%; in the test with UO-31 renal, 93.3%; in the test with TK-10 renal, 98.4%; in the test with ACHN renal it was 108%. Besides, the growth is 80.7% in the test with CAKI-1 renal; 56.6% with A498 renal; 94.8% in the test on CCRF-CEM leukemia; 98.5% in the test with MOLT-4 leukemia; 98.4% in the test with SR leukemia; 94.4% in the test on RPMI-8226 leukemia. In addition, the growth in the test on OVCAR-8 ovarian was 99%; in the test on OVCAR-4 ovarian, 105%; in the test with IGROV1 ovarian, 95.6%; in the test on OVCAR-3 ovarian, 104%; in the test on HS 578T breast, 92%; in the test on NCI/ADR-RES ovarian, 104%.
In the case of `Clc1ccc(N2CCN(CCCN3CCN(c4cccc(Cl)c4)CC3)CC2)cc1`, the growth was 96.7% with SK-MEL-2 melanoma; 41.9% in the test with EKVX NSCLC; 64.2% in the test with SN12C renal; 36.6% with UO-31 renal; 41.4% in the test with TK-10 renal; 71.6% in the test with ACHN renal. Besides, the growth is 42.7% in the test with CAKI-1 renal; 60.4% in the test on A498 renal; 58.9% with CCRF-CEM leukemia; 43.7% in the test on MOLT-4 leukemia; 15.4% with SR leukemia; 24.9% with RPMI-8226 leukemia. Moreover, the growth was 70.7% in the test on OVCAR-8 ovarian; 78.9% in the test on OVCAR-5 ovarian; 66.4% in the test on OVCAR-3 ovarian; 103% in the test with HS 578T breast; 65.5% in the test with NCI/ADR-RES ovarian.
In the case of `C=C(C)[C@@H]1CC[C@]2(C)[C@H](CC[C@@H]3[C@@H]([C@@](C)(O)CCC=C(C)C)CC[C@]32C)[C@@]1(C)CCC(=O)N1CCN(C)CC1`, the growth with SK-MEL-2 melanoma is -88.5% [100 µM] (active); with EKVX NSCLC, -66.4% [100 µM] (active); in the test on SN12C renal, -95.6% [100 µM] (active); with UO-31 renal, -100% [100 µM] (active); with TK-10 renal, -79.3% [100 µM] (active); in the test with ACHN renal it was -100% [100 µM] (active). The growth with CAKI-1 renal was -90.7% [100 µM] (active); with A498 renal it was -96% [100 µM] (active); in the test with CCRF-CEM leukemia, -27.6% [100 µM] (active); with MOLT-4 leukemia it was -41.2% [100 µM] (active); with SR leukemia, 7.02% [100 µM] (active); with RPMI-8226 leukemia, -38.4% [100 µM] (active). The growth was -65.6% [100 µM] (active) with OVCAR-8 ovarian; -83.4% [100 µM] (active) in the test on SK-OV-3 ovarian; -82.5% [100 µM] (active) in the test with IGROV1 ovarian; -85.9% [100 µM] (active) in the test on OVCAR-3 ovarian; -41.5% [100 µM] (active) in the test on HS 578T breast.
As for `CCOc1ccc(/C=C(\C#N)c2cc3ccccc3[nH]2)cc1`, the growth in the test with SK-MEL-2 melanoma is 36.1%; in the test with EKVX NSCLC it was 72.5%; with SN12C renal, 62.7%; in the test with UO-31 renal, 69.5%; with TK-10 renal it was 79.3%; with ACHN renal, 81.8%. In addition, the growth was 40.3% in the test on CAKI-1 renal; 63.4% in the test on CCRF-CEM leukemia; 31.2% in the test on MOLT-4 leukemia; 18.2% in the test on SR leukemia; 79.7% with RPMI-8226 leukemia; 65.4% with OVCAR-8 ovarian. The growth in the test on OVCAR-5 ovarian is 76.5%; in the test on OVCAR-4 ovarian it was 82.5%; with SK-OV-3 ovarian it was 67.8%; in the test on IGROV1 ovarian it was 56%; with OVCAR-3 ovarian it was 41.9%.
Turning to `CCOC(=O)c1c[nH]n2c(=S)ncnc12`, the growth with SK-MEL-2 melanoma was 94.8%; in the test with EKVX NSCLC, 108%; in the test on SN12C renal, 99.4%; with UO-31 renal, 84.8%; in the test on TK-10 renal it was 99.6%; in the test on ACHN renal, 99.7%. Further, the growth in the test with CAKI-1 renal was 102%; with CCRF-CEM leukemia it was 101%; with MOLT-4 leukemia, 90.7%; in the test on SR leukemia, 107%; in the test with RPMI-8226 leukemia, 107%; in the test with OVCAR-8 ovarian it was 104%. Also, the growth is 103% with OVCAR-5 ovarian; 101% with OVCAR-4 ovarian; 103% in the test on SK-OV-3 ovarian; 121% in the test on IGROV1 ovarian; 99.5% in the test with OVCAR-3 ovarian; 118% in the test on HS 578T breast.
On to `COc1cc(/C=C/C(=O)/C=C/c2ccc(-n3ccnc3)cc2)ccc1O`, for which the growth was 106% with SK-MEL-2 melanoma; 97.9% in the test on EKVX NSCLC; 76.6% in the test with SN12C renal; -25.7% (active) in the test on UO-31 renal; 101% with TK-10 renal; 48.3% in the test on ACHN renal. In addition, the growth was 91.5% in the test on CAKI-1 renal; 96.8% in the test with A498 renal; 37.1% in the test with CCRF-CEM leukemia; 33.4% in the test on MOLT-4 leukemia; 25.1% with SR leukemia; -5.38% (active) in the test on RPMI-8226 leukemia. The growth was 29.2% in the test with OVCAR-8 ovarian; 91.5% in the test with SK-OV-3 ovarian; -28.4% (active) in the test on IGROV1 ovarian; 34.4% in the test with OVCAR-3 ovarian; 86% with HS 578T breast.
